Data from PubChem BioAssay (Tox21).
Records with an inconclusive call do not appear. A call without a number means that no potency is given here. The source made the active and inactive calls. Calls come from the whole dose curve; as a rule, active = well fitted cell-killing curve with a large enough effect in the repeat runs; inconclusive = weak or mixed curves, or effect the other way; inactive = flat fitted curve, though single readings scatter.

Assays:
[1] = cAMP Responsive Elements (CRE) small molecule antagonists, cell-based qHTS assay: qHTS cell viability counter screen (AID 2060913); note: nearly all actives have a fitted effect of over 40% in size
Outline: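 Cytotoxicity read in the same wells as the CRE-bla HEK293T antagonist assay: after 3 h compound with 0.25 uM NKH477 final and 2 h beta-lactamase substrate, CellTiter-Glo luminescence measured.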

[2] = cAMP Responsive Elements (CRE) small molecule agonists, cell-based qHTS assay: qHTS cell viability counter screen (AID 2060914); note: nearly all actives have a fitted effect of over 50% in size; note: potency is the fitted concentration of half-maximal effect
Outline: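 In the same wells as the reporter read, viability of CRE-bla HEK 293T cells was quantified by CellTiter-Glo luminescence after a 3 h compound exposure.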

Row | Compound | Potency [1] | Potency [2]
1 | CCC(C(=O)NC(N)=O)c1ccccc1 (stereo not given) | inactive | inactive
2 | CC(=O)NNC(C)=O | inactive | inactive
3 | COc1ccc(C)cc1[N+](=O)[O-] | inactive | inactive
4 | CCOC(=O)[C@H](CCc1ccccc1)N[C@@H](C)C(=O)N1Cc2cc(OC)c(OC)cc2C[C@H]1C(=O)O | inactive | inactive
5 | CCCC1CCC(=O)CC1 | inactive | inactive
6 | Cc1[nH]c(=O)c(C#N)cc1-c1ccncc1 | inactive | inactive
7 | CC(C)NCC(O)COc1ccc(CCOCC2CC2)cc1 (stereo not given) | inactive | inactive
8 | CC[N+](C)(C)c1cccc(O)c1 | inactive | inactive
9 | CCCCCCCCCCC=O | inactive | inactive
10 | CCCCOC(=O)C(C)Oc1ccc(Oc2ccc(C(F)(F)F)cn2)cc1 (stereo not given) | inactive | inactive
11 | CCN(CC)CCc1nc(-c2ccccc2)no1 | inactive | inactive
12 | CCCCCCCC(=O)N(C)C | inactive | inactive
13 | CCOc1ccc(NC(=O)OC(C)C)cc1OCC | inactive | inactive
14 | CC1CN(c2ccccc2)NC1=O (stereo not given) | inactive | inactive
15 | CCCCCCCN | inactive | inactive
16 | CCCCCCCCCCCC(=O)OCC(C)OC(=O)CCCCC(=O)O (stereo not given) | inactive | inactive
17 | COc1nc(N)nc2c1ncn2[C@@H]1O[C@H](CO)[C@@H](O)[C@@H]1O | inactive | inactive
18 | Cc1ccc(N)cc1S(=O)(=O)O | inactive | inactive
19 | Cc1ccc(CCn2c3c(c4cc(Cl)ccc42)CN(C)CC3)cn1 | inactive | inactive
20 | CC[C@H](C)C(=O)O[C@H]1C[C@H](O)C=C2C=C[C@H](C)[C@H](CC[C@@H](O)C[C@@H](O)CC(=O)O)[C@H]21 | inactive | 5.45 µM (active)
